Only a selection was taken, and hits are over-represented in it overall.
MgrA DNA FP: S. aureus MgrA activity modulators, primary screen, biochemical, S. aureus Newman, fluorescence polarization; AID 602314, 2012; 84,000 compounds, 0.13% hits; MgrA-DNA binding; inhibition, % (no concentration beside the values); in the data active = inhibition above about 30%, passing the limit was not always enough;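 note: 0% = protein plus DNA without compound and 100% = DNA alone without protein; higher means less MgrA bound to DNA so lower polarization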
* = called active by the depositor.

Screening COC(=O)C1=C(N)Oc2c(OC)cc(Br)cc2C1C(C#N)C(=O)OC (stereo not drawn) returned MgrA DNA FP 2.5.
Screening O=C(c1cccnc1Nc1cccc(Cl)c1)N1CCCCC1 returned MgrA DNA FP 3.6.
`O=C1/C(=C/c2ccco2)SC(=S)N1CCc1ccccc1` gave MgrA DNA FP 5.0.
`O=C(O)C1C2C=CC(C2)C1C(=O)O` (stereo not drawn) gave MgrA DNA FP -0.5.
For CC(C(=O)O)N1C(=O)/C(=C/c2ccco2)SC1=S (stereo not drawn) the results were MgrA DNA FP 38.0.
`Cc1cc(C)c2c(c1C(=O)O)CC(C)(C)C2=O` gave MgrA DNA FP -1.5.
`N#CCCn1cc(F)c(N)nc1=O` gave MgrA DNA FP -2.5.
COc1cc(/C=C2/C(=O)N(c3ccc(F)cc3)N=C2C)ccc1OCc1ccc(F)cc1 was read as MgrA DNA FP 2.4.
CCOC(=O)c1ccc(NC(=O)CNC(=O)c2ccc(Cl)cc2)cc1 was read as MgrA DNA FP -0.1.
Screening CCOC1=NN(c2ccc([N+](=O)[O-])cc2)C(=O)/C1=C/c1ccc(OC)c(OC)c1OC returned MgrA DNA FP 0.0.
COC(=O)c1sc(-c2cccs2)cc1NC(=O)c1ccco1 was read as MgrA DNA FP 12.0.
For CCN1C(=O)CC(c2ccc(OC)cc2)Sc2ccccc21 (stereo not drawn) the results were MgrA DNA FP -2.4.
`CC(C)(O)C1Cc2cc(/C=C/C(=O)O)c(O)cc2O1` (stereo not drawn) gave MgrA DNA FP 20.1.
O=C(Nc1nc2c(s1)CCCC2)c1ccncc1 was read as MgrA DNA FP 41.7*.
Screening COC(=O)c1cc(C(=O)OC)c(C(=O)OC)cc1C(=O)OC returned MgrA DNA FP -3.3.
CC(Sc1nnnn1-c1ccccc1)C(=O)O (stereo not drawn) was read as MgrA DNA FP -2.5.
`O=C(O)c1ccc(N2CCCC2)cc1` gave MgrA DNA FP -5.6.
Screening C=CCNC(=O)Cn1c(=S)[nH]c2ncccc2c1=O returned MgrA DNA FP 2.5.
Screening Cn1cccc1/C=C1\CC/C(=C\c2cccn2C)C1=O returned MgrA DNA FP 12.4.
Screening COc1ccc([C@H]2Sc3ccccc3N(CCN(C)C)C(=O)[C@H]2OC(C)=O)cc1 returned MgrA DNA FP 96.2*.
N#Cc1c(=O)n(O)c2ccccc2[n+]1[O-] was read as MgrA DNA FP 48.6*.
Cc1ccc(C)n1C(CC(=O)O)c1ccc(F)cc1 (stereo not drawn) was read as MgrA DNA FP 31.4.
O=C(/C=C/c1ccccc1)Nc1nc2c(s1)CCCC2 was read as MgrA DNA FP 0.0.
COc1ccc(S(=O)(=O)N(CC(=O)Nc2cccc(C(F)(F)F)c2)c2ccc(C)cc2)cc1OC was read as MgrA DNA FP -0.7.
For c1ccc(CSc2nnnn2-c2ccccc2)cc1 the results were MgrA DNA FP 10.9.
For NS(=O)(=O)c1ccc(N=Cc2c(O)ccc3ccccc23)cc1 the results were MgrA DNA FP 31.3.
Cn1nc(NC(=O)C(F)(F)F)c(-c2ccccc2)c1C(F)(F)F was read as MgrA DNA FP -2.3.
`CC(C)COC(=O)Nc1ccc2c(c1)OCO2` gave MgrA DNA FP -2.0.
For CC1=C/C(=N\S(=O)(=O)c2ccccc2)C=CC1=O the results were MgrA DNA FP 37.8.
Screening CCOC(=O)COc1c(Cl)cc(/C=C2/N=C(c3ccco3)OC2=O)cc1OCC returned MgrA DNA FP 2.6.
Cc1cc(C)c2nc(N3CCCN(C(=O)c4ccco4)CC3)c(C#N)cc2c1 was read as MgrA DNA FP 48.6*.
Screening O=C1NC(=O)N(c2ccccc2)C(=O)/C1=C\c1ccc(C(=O)O)cc1 returned MgrA DNA FP 5.2.
For CC1(C)CC(=O)C2=C(C1)OC(N)=C(C#N)C2c1ccccc1 (stereo not drawn) the results were MgrA DNA FP 2.2.
Screening O=C(NC1CCCC1)c1ccc(CS(=O)(=O)c2c(Cl)cccc2Cl)o1 returned MgrA DNA FP -0.1.
`CCCCOC(=O)c1cc(-c2ccc(/C=C3\NC(=S)NC3=O)o2)ccc1Cl` gave MgrA DNA FP -0.9.
Screening Cc1ccc(C)n1-c1ccc(C(=O)O)cc1 returned MgrA DNA FP 99.5*.
Cc1c(=O)n(OCc2ccc(Cl)cc2)c2ccccc2[n+]1[O-] was read as MgrA DNA FP 0.2.
`CCc1cc2cc(C)cc(C)c2nc1SCC(=O)N1CCN(C(=O)c2ccco2)CC1` gave MgrA DNA FP 2.5.
Screening CC[n+]1ccc(C)c2ccccc21 returned MgrA DNA FP -0.5.
Screening Cc1cc(=O)oc2cc(OC(C)C(=O)Nc3nnc(C4CCCO4)s3)ccc12 (stereo not drawn) returned MgrA DNA FP -0.8.
For CCOc1ccc(-c2cc(OC)c3c(C)oc(C)c3c(=O)c2)cc1 the results were MgrA DNA FP 33.8.
CC(C(=O)N(C)C)N(c1cccc(Cl)c1)S(C)(=O)=O (stereo not drawn) was read as MgrA DNA FP -1.0.
`Cc1ccc(C)n1C(CC(=O)O)c1ccsc1` (stereo not drawn) gave MgrA DNA FP 61.3*.
COc1ccc(C2Sc3ccccc3N(CCN(C)C)C(=O)C2OC(C)=O)cc1 (stereo not drawn) was read as MgrA DNA FP 0.9.
Screening O=C(NCCCO)Nc1ccc2nc(-c3ccco3)c(-c3ccco3)nc2c1 returned MgrA DNA FP 77.5*.
`CCOC(=O)C1=C(C)N=c2s/c(=C\c3ccc(N4CCCCC4)o3)c(=O)n2C1c1cc(OC)ccc1OC` (stereo not drawn) gave MgrA DNA FP 0.9.
CCCCc1ccc(NC(=O)COC)cc1 was read as MgrA DNA FP 1.6.
Screening O=C(N/N=C/c1cc(Br)ccc1O)N/N=C/c1cc(Br)ccc1O returned MgrA DNA FP 0.2.
`COc1cccc(=O)c2c(C)oc(C)c12` gave MgrA DNA FP 43.3*.
`O=c1c(-c2ccc(Oc3ccccc3)cc2)[n+]([O-])c2ccccc2n1O` gave MgrA DNA FP 5.0.
Screening Nc1ncnc2c1cnn2Cc1ccccc1 returned MgrA DNA FP -0.5.
CC(C)(C)C(=O)CSc1ccc(Br)cc1 was read as MgrA DNA FP 3.4.
For CCOc1cc(/C=C2/C(=O)ON=C2C)cc(Cl)c1OCc1ccc(F)cc1 the results were MgrA DNA FP 54.4*.
N#CC(C#N)=C(N)/C(C#N)=C/c1ccco1 was read as MgrA DNA FP 1.2.
`CCCC(C(=O)NC1CCCC1)N(Cc1ccccc1)C(=O)Cn1nnc(-c2ccc(C)o2)n1` (stereo not drawn) gave MgrA DNA FP 0.2.
Screening COc1ccc2oc(=O)c(-c3nc4ccccc4c(=O)[nH]3)cc2c1 returned MgrA DNA FP 2.3.
For c1ccc(Oc2ccc(N=NN3CCCCC3)cc2)cc1 the results were MgrA DNA FP 0.9.
Screening O=C(CC1SC(=Nc2ccccc2)N(c2ccccc2)C1=O)Nc1cccc(Cl)c1 (stereo not drawn) returned MgrA DNA FP -0.4.
`CCOC(=O)C(C#N)C1(O)C(=O)c2ccccc2C1=O` (stereo not drawn) gave MgrA DNA FP 7.6.
Cc1ccc(C(=O)Nc2nc3c(s2)CCCC3)cc1 was read as MgrA DNA FP 0.3.
Screening O=C(O)C1C2C=CC(C2)C1C(=O)Nc1ccccc1 (stereo not drawn) returned MgrA DNA FP -1.8.
Screening Cc1ccc(NC(=O)c2ccccc2N=Cc2cc(Cl)cc(Cl)c2O)c(N=Cc2cc(Cl)cc(Cl)c2O)c1 returned MgrA DNA FP -1.6.
Screening COc1ccc2c3c(cccc13)C(=O)CC2 returned MgrA DNA FP 69.0*.
For CCC(Oc1ccccc1)C(=O)NCc1ccccn1 (stereo not drawn) the results were MgrA DNA FP -0.3.

Screening data (PubChem BioAssay)
